Experimental data: a collection of fitness landscapes (doi:10.1126/science.1257360)
In all, about 140,000 sequences were measured (“enrichment ratio after two sorts for PhoP signalling”: median about 0, highest 2% from about 11 on). This excerpt belongs to a sample that is enriched for the highest values.

B1: PhoQ; a variant is named by its letters at X, in order, P23837 (parent)
chain: MKKLLRLFFPLSLRVRFLLATAAVVLVLSLAYGMVALIGYSVSFDKTTFRLLRGESNLFYTLAKWENNKLHVELPENIDKQSPTMTLIYDENGQLLWAQRDVPWLMKMIQPDWLKSNGFHEIEADVNDTSLLLSGDHSIQQQLQEVREDDDDAEMTHSVAVNVYPATSRMPKLTIVVVDTIPVELKSSYMVWSWFIYVLSANLLLVIPLLWVAAWWSLRPIEALAKEVRELEEHNRELLNPATTRELTSLVRNLNRLLKSERERYDKYRTTLTDLTHSLKTPLXXLQXXLRSLRSEKMSVSDAEPVMLEQISRISQQIGYYLHRASMRGGTLLSRELHPVAPLLDNLTSALNKVYQRKGVNISLDISPEISFVGEQNDFVEVMGNVLDNACKYCLEFVEISARQTDEHLYIVVEDDGPGIPLSKREVIFDRGQRVDTLRPGQGVGLAVAREITEQYEGKIVAGESMLGGARMEVIFGRQHSAPKDE

Variants of: B1
Test: enrichment ratio after two sorts for PhoP signalling (ratio (wild type AVST 3.29)); higher = more functional
Details: with PhoP (E. coli)

Variant | enrichment ratio
KDFC | ≤ 0.25
ATPI | 8.1
YTTG | ≤ 0.25
ATIV | 8.37
ATVG | 6.86
ITCG | ≤ 0.25
ATMG | 16.2
ATMV | 9.43
ATCG | 16.1
AICG | 8.42
ATCV | 15.4
ATTG | 12
TTTG | 7.1
HMVR | ≤ 0.25
PPPT | ≤ 0.25
HYAC | ≤ 0.25
MRCY | ≤ 0.25
ALEK | ≤ 0.25
QMAV | ≤ 0.25
HMTD | ≤ 0.25
LMTS | 0.708
YCYV | ≤ 0.25
SCYS | 0.535

Variant | enrichment ratio
QMGG | ≤ 0.25
LLQC | ≤ 0.25
ATNL | 5.25
ATCI | 12.5
ATCK | 3.27
ATHW | ≤ 0.25
ATMD | 27.9
ATCL | 18.6
ATCA | 5.9
ATYD | ≤ 0.25
ATPW | ≤ 0.25
ATPL | 5.31
ATMW | 26.9
ATGD | ≤ 0.25
WGSP | ≤ 0.25
HYYD | ≤ 0.25
WSIS | ≤ 0.25
ITGG | ≤ 0.25
MSAK | ≤ 0.25
EGWA | ≤ 0.25
DSML | ≤ 0.25
IFTF | ≤ 0.25
PWYL | ≤ 0.25

Variant | enrichment ratio
ATCW | 11.3
ADCW | ≤ 0.25
YTCW | ≤ 0.25
HMKN | ≤ 0.25
NKTY | ≤ 0.25
ANAY | 36.4
ANYI | ≤ 0.25
AQAY | 15.2
AHAY | 1.08
AQYI | ≤ 0.25
ANNY | 6.43
AKAY | 13.6
NQAY | ≤ 0.25
AIAY | 6.61
CPSL | ≤ 0.25
QEVG | ≤ 0.25
FDGF | ≤ 0.25
HSWS | ≤ 0.25
NKSN | ≤ 0.25
WFED | ≤ 0.25
WRFE | ≤ 0.25
IQAV | ≤ 0.25
NVMV | ≤ 0.25

Variant | enrichment ratio
THCH | 5.09
SHCH | 16
GTCH | 4.08
CTCH | ≤ 0.25
ITCH | ≤ 0.25
SHMH | 3
KLCH | ≤ 0.25
SLCH | 11.6
YTCH | 0.285
STCH | 12.6
WLCH | ≤ 0.25
TTCH | 15
DCLL | ≤ 0.25
YWMV | ≤ 0.25
YISQ | 0.456
YEYI | ≤ 0.25
RIQD | ≤ 0.25
APKL | ≤ 0.25
KTLD | ≤ 0.25
QTQN | ≤ 0.25
LCCT | ≤ 0.25
EDCL | ≤ 0.25
KEMG | ≤ 0.25

Variant | enrichment ratio
SAQL | 9.87
NIQL | ≤ 0.25
SLQL | 5.85
YTQL | ≤ 0.25
STQL | 17.1
QEQL | ≤ 0.25
SIQL | 13.1
KYQL | ≤ 0.25
SGQL | 12
SQQL | 2.28
SMQL | 12.1
QLRC | ≤ 0.25
KRKR | ≤ 0.25
YDDH | ≤ 0.25
EAQW | ≤ 0.25
TNNK | ≤ 0.25
TNIC | ≤ 0.25
TNTC | 11.6
TNTI | 15.8
TNTS | 13.4
TNTA | 10.1
TNTH | 1.01
TNTD | ≤ 0.25

Variant | enrichment ratio
TNTK | ≤ 0.25
WEHT | ≤ 0.25
FCPF | ≤ 0.25
IDMQ | ≤ 0.25
VSQK | ≤ 0.25
HKCQ | ≤ 0.25
TKCQ | 11.7
AWCQ | ≤ 0.25
AKCQ | 19.1
AICQ | 3.77
MKCQ | ≤ 0.25
PWVC | ≤ 0.25
MMCL | 4.1
KKCV | ≤ 0.25
TKCL | 14.6
TKCS | 13.2
TKCE | 7.83
KKCL | 1.66
GGMT | ≤ 0.25
MKCL | 16.5
HKCL | 3.32
TKCV | 30.6
TKCI | 10.8

Variant | enrichment ratio
AKCV | 3.07
SKMP | ≤ 0.25
GFDT | ≤ 0.25
WRTW | ≤ 0.25
DDAA | ≤ 0.25
ARFW | ≤ 0.25
SIAC | 13
AEYS | 1.65
AIAC | 19.1
VHAC | ≤ 0.25
TGAC | 11.4
NGAC | ≤ 0.25
SPAC | ≤ 0.25
KYAC | ≤ 0.25
KKAC | ≤ 0.25
GGAC | ≤ 0.25
AEAC | 43.5
AEFC | 6.7
